Results on 40 compounds are retold here after the supplement of paper PMC9023506.

Counter-ions that a name gives are not always drawn.

In the assay the test system is Danio rerio larvae (5 dpf). The experiment in a line: optomotor response to fast red moving lines, difference vs DMSO (percentage points (treated minus DMSO)); higher = more of the behaviour than the DMSO vehicle control. The following applies: 10 µM; exposure time: 3 h pre-incubation + 3 h imaging. Here is the method: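 5-dpf wild-type zebrafish larvae were imaged in 96-well plates. They were treated with 190 Tocris FDA-approved drugs at 10 µM (1 µl/ml DMSO) for 3 h before and 3 h during imaging at 28.5 °C, 48 larvae per drug. Automated image analysis gave % time moving and optomotor responses. Values are drug group mean minus DMSO vehicle mean (n=844), in percentage points, for 10 behaviours.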
In the case of `CN1CCN(CCCN2c3ccccc3Sc3ccc(Cl)cc32)CC1` [Prochlorperazine dimaleate], the optomotor response stood at 2.92.
With `O=C(Nc1c(Cl)cncc1Cl)c1ccc(OC(F)F)c(OCC2CC2)c1` [Roflumilast] the figure was -10.8; with `CCC(C)(C)C(=O)O[C@H]1C[C@@H](C)C=C2C=C[C@H](C)[C@H](CC[C@@H]3C[C@@H](O)CC(=O)O3)[C@H]21` [Simvastatin], -13.2.
With `CCOc1cc(CC(=O)N[C@@H](CC(C)C)c2ccccc2N2CCCCC2)ccc1C(=O)O` [Repaglinide], the optomotor response is -12.1.
`CNCc1ccc(-c2[nH]c3cc(F)cc4c3c2CCNC4=O)cc1` [Rucaparib camsylate]: the optomotor response came out at 3.57.
As for `CC(C)N(CCCCOCC(=O)NS(C)(=O)=O)c1cnc(-c2ccccc2)c(-c2ccccc2)n1` [Selexipag], the optomotor response was -6.49.
Then `CNS(=O)(=O)Cc1ccc2[nH]cc(CCN(C)C)c2c1` [Sumatriptan succinate], with -17.2; and `OCCOCCN1CCN(C2=Nc3ccccc3Sc3ccccc32)CC1` [Quetiapine hemifumarate], with -5.91.
With `CN(C)CCc1c[nH]c2ccc(C[C@H]3COC(=O)N3)cc12` [Zolmitriptan] the figure was -9.74.
On to `C#C[C@]1(O)CC[C@H]2[C@@H]3CCC4=CC(=O)CC[C@@H]4[C@H]3CC[C@@]21CC` [Levonorgestrel], for which the optomotor response was determined as 9.62.
Then `COc1cc2nc(N3CCN(C(=O)C4COc5ccccc5O4)CC3)nc(N)c2cc1OC` (stereo not given) [Doxazosin mesylate], with -4.8; and `COc1ccc(Cl)cc1C(=O)NCCc1ccc(S(=O)(=O)NC(=O)NC2CCCCC2)cc1` [Glibenclamide], with -19.5.
With `CN1CC[C@@H](NC(=O)Nc2ccc(C#N)cc2)C[C@@H]1c1nc2ccccc2[nH]1` the figure was -0.171.
With `CC(C)(C#N)c1cc(Cn2cncn2)cc(C(C)(C)C#N)c1` [Anastrozole] the figure was -1.59.
In the case of `Nc1cccc2c1CN(C1CCC(=O)NC1=O)C2=O` (stereo not given) [Lenalidomide], the optomotor response was -0.414.
With `Cc1cc2c(s1)Nc1ccccc1N=C2N1CCN(C)CC1` [Olanzapine] the figure was 9.42.
Then `CC(=O)NC[C@H]1CN(c2ccc(N3CCOCC3)c(F)c2)C(=O)O1` [Linezolid], with 5.73; and `Clc1ccc2nsnc2c1NC1=NCCN1` [Tizanidine hydrochloride], with 4.15.
With `NC(=O)c1ncn([C@@H]2O[C@H](CO)[C@@H](O)[C@H]2O)n1` [Ribavirin] the figure was 0.429.
On to `Cc1c(-c2ccc(O)cc2)n(Cc2ccc(OCCN3CCCCCC3)cc2)c2ccc(O)cc12` [Bazedoxifene acetate], for which the optomotor response amounted to 0.818.
Then `O=C(NCC1CCCCN1)c1cc(OCC(F)(F)F)ccc1OCC(F)(F)F` (stereo not given) [Flecainide acetate], with 1.94; and `C=C1[C@H](CO)[C@@H](O)C[C@@H]1n1cnc2c(=O)[nH]c(N)nc21` [Entecavir], with -0.927; and `CC(C)c1nc(N(C)S(C)(=O)=O)nc(-c2ccc(F)cc2)c1/C=C/[C@@H](O)C[C@@H](O)CC(=O)O` [Rosuvastatin calcium], with 11.1.
With `O=C1CCc2ccc(OCCCCN3CCN(c4cccc(Cl)c4Cl)CC3)cc2N1` [Aripiprazole] the figure was 7.59; with `CCOC(=O)c1ncn2c1CN(C)C(=O)c1cc(F)ccc1-2` [Flumazenil], 9.89; with `CNC(=O)c1cc(Oc2ccc(NC(=O)Nc3ccc(Cl)c(C(F)(F)F)c3)cc2)ccn1` [Sorafenib], -21.1.
Then `Cc1nnc(C(C)C)n1C1C[C@H]2CC[C@@H](C1)N2CC[C@H](NC(=O)C1CCC(F)(F)CC1)c1ccccc1` (stereo in doubt) [Maraviroc], with 6.43; and `COc1ccccc1Oc1c(NS(=O)(=O)c2ccc(C(C)(C)C)cc2)nc(-c2ncccn2)nc1OCCO` [Bosentan], with 0.298; and `CCOc1nc2cccc(C(=O)O)c2n1Cc1ccc(-c2ccccc2-c2nnn[nH]2)cc1` [Candesartan], with 1.2.
Consider `CCN(CC)CCNC(=O)c1c(C)[nH]c(/C=C2\C(=O)Nc3ccc(F)cc32)c1C` [Sunitinib malate], for which the optomotor response was found to be 10.6.
Take `COc1cc(Nc2c(C#N)cnc3cc(OCCCN4CCN(C)CC4)c(OC)cc23)c(Cl)cc1Cl` [Bosutinib]: the optomotor response turned out to be 1.89.
As for `O=C(O)c1cc(/N=N/c2ccc(S(=O)(=O)Nc3ccccn3)cc2)ccc1O` [Sulfasalazine], the optomotor response was -5.17.
Then `COC(=O)C1=C(C)NC(C)=C(C(=O)OC(C)C)C1c1cccc2nonc12` (stereo not given) [Isradipine], with -16.6; and `C[C@H]1C[C@@H]2[C@H]([C@@H](O)C[C@@]3(C)[C@H]2CC[C@]3(O)C(=O)CO)[C@@]2(C)C=CC(=O)C=C12` [Methylprednisolone], with -4.16.
Then `Cc1nc(Nc2ncc(C(=O)Nc3c(C)cccc3Cl)s2)cc(N2CCN(CCO)CC2)n1` [Dasatinib], with -12.1.
As for `Clc1ccccc1C(c1ccccc1)(c1ccccc1)n1ccnc1` [Clotrimazole], the optomotor response is 17.9.
For the compound `OCc1cc(C(O)CNCCCCCCOCCCCc2ccccc2)ccc1O` (stereo not given) [Salmeterol xinafoate], the optomotor response is -5.49.
As for `CCOc1nc2cccc(C(=O)O)c2n1Cc1ccc(-c2ccccc2-c2noc(=O)[nH]2)cc1` [Azilsartan], the optomotor response is -3.36.
Take `Nc1nc(F)nc2c1ncn2[C@@H]1O[C@H](CO)[C@@H](O)[C@@H]1O` [Fludarabine]: the optomotor response was -4.77.
With `CC(C)c1nc(CN(C)C(=O)N[C@H](C(=O)N[C@@H](Cc2ccccc2)C[C@H](O)[C@H](Cc2ccccc2)NC(=O)OCc2cncs2)C(C)C)cs1` [Ritonavir], the optomotor response was -9.38.
